The source of these data is PubChem BioAssay AID624287 (National Center for Advancing Translational Sciences (NCATS), 2012).

Out of some 340,000 compounds screened, about 420 (0.12%) were called active. A call without a number means that no potency is given here. Another 10% or so got no clear call; they are omitted. Calls come from the whole dose curve; as a rule, active = well fitted activation curve with a large enough effect; inconclusive = small, poorly fitted or top-dose-only effect, or another doubt; inactive = no such curve, though single readings can be large or run the other way; cell line not stated here. This excerpt belongs to a sample that is enriched for actives.
Potency is the fitted concentration of half-maximal effect.

The nature of the experiment: qHTS for Agonist of gsp, the Etiologic Mutation Responsible for Fibrous Dysplasia/McCune-Albright Syndrome: qHTS.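 For activation (cAMP increase): phosphodiesterase inhibitor Ro 20-1724 added with compounds to block cAMP breakdown.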 Note: nearly all actives have a fitted effect of over 60% in size. The settings on record: gsp mutant cells, cAMP HTRF, 30 min; series mostly up to 76.9 µM. The text has this:
McCune-Albright syndrome (MAS) is a rare disease caused by somatic mutations in Gsgsp), a widely expressed protein central in signal transduction from G-coupled protein receptors (GPCRs). The disease symptoms are diverse, owing to the fact that the patients are mosaics with varying degrees of tissue involvement. Greater than 90% of the mutations in Gs in MAS occur at the R201 position and are equally divided between R201H and R201C. The R201 residue is central in the intrinsic GTPase activity of Gs and the H and C mutations lead to loss of, or impairment of, the GTPase activity. The intrinsic GTPase activity is necessary to terminate the interaction between Gs and adenylate cyclase, and to terminate the cAMP-mediated signaling of the given GPCR pathway. Thus, these activating mutations lead to ligand-independent activation of GPCR pathways. The tissue phenotype is determined by the role of Gs in the function of a given cell, and excess Gs/cAMP signaling in that cell. For example, pituitary somatotrophs overproduce growth hormone in a growth hormone releasing hormone-independent fashion, and gigantism/acromegaly ensues. Skeletal stem cells in the bone marrow behave as if they are under constant parathyroid hormone stimulation and fail to differentiate into osteoblasts and osteocytes, and proliferate as immature osteogenic cells and lead to the marrow fibrosis of fibrous dysplasia of bone. The goal of this project is to identify molecules with stimulatory activity at gsp mutations that will not only allow for in-depth study of the underlying molecular and cellular pathophysiology, but also serve as compounds from which drugs to treat FD/MAS can be developed NIH Chemical Genomics Center [NCGC] NIH Molecular Libraries Probe Centers Network [MLPCN] MLPCN Grant: IRP-FT-DE-2011-01 Assay Submitter (PI): Michael Collins, NIDCR
1.#Seed 2000 cells/well in 6 ul DMEM 10% FBS, 1% Pen/Strep, 0.5 mg/ml G418 2.#Incubate 16-24 hr at 37C, 5% CO2, 95% humidity 3.#Aspirate leaving 1 ul residual volume 4.#Dispense 5 ul/well DPBS + 1 mM CaCl2, 0.5 mM MgCl2, 0.05% BSA, 0.005% Tween 20 5.#Aspirate leaving 2 ul residual volume 6.#Dispense 23 nl/well compounds in DMSO 7.#Dispense 1 ul/well 300 uM Ro-20174 in DMEM 10% FBS 8.#Incubate 30 min at 37C, 5% CO2, 95% humidity 9.#Dispense 1.5 ul/well HTRF reagent: cAMP-d2 in lysis buffer 10.#Dispense 1.5 ul/well HTRF reagent: anti-cAMP antibody-K in lysis buffer 11.#Incubate 30 min at room temperature 12.#Detect HTRF signal using EnVision plate reader
Consider `O=C(O)C1=C(C(=O)O)C2CCC1C2`, for which the Potency entry is “inactive”. Turning to `NC(=O)Cc1ccc2sc(-c3ccccc3)nc2c1`, the Potency entry is “inactive”. As for `CCOC(=O)C(=Cc1ccccc1)C(=O)c1ccccc1`, the Potency entry is “inactive”. In the case of `CCCCCCN1C[C@@H](O)[C@H](n2cc(COC(=O)c3ccccc3)nn2)C[C@@H]1c1ccc(Cl)cc1`, the Potency result was “inactive”. With `CC(OC(=O)c1cccnc1Cl)C(=O)NC1CCCCC1` (stereo unspecified), the Potency result is “inactive”. Consider `COc1ccc(-c2ccc(CN3C(CC(C)C)C(=O)N(Cc4cn(CC5CCCCC5)nn4)CCS3(=O)=O)cc2)cn1` (stereo unspecified), for which the Potency result is “inactive”.

`COC(=O)C(Cc1c[nH]c2ccccc12)NC(=O)CCNC(=O)c1ccco1` (stereo unspecified): the Potency result was “inactive”. In the case of `COc1ccccc1-c1n[nH]nc1C1=CC(=O)CC(C)(C)C1`, the Potency entry was “inactive”. As for `CC1(c2cccc(N)c2)OCCO1`, the Potency entry is “inactive”.

`Cc1nnc(SC(C)C(=O)c2c[nH]c3ccccc23)n1C1CC1` (stereo unspecified): the Potency result is “inactive”.

In the case of `COc1ccc(-c2cnc3c(c2)C(=O)N([C@H](C)CO)C[C@@H](C)[C@H](CN(C)Cc2ccccc2)O3)cc1`, the Potency entry is “inactive”. With `CN(C)C(CNC(=O)c1cccc(S(=O)(=O)N2CCc3ccccc3C2)c1)c1ccccc1` (stereo unspecified), the Potency result is “inactive”. Take `C=CCn1c2ccccc2c2nnc(SC(CC)C(=O)Nc3nc(C)c(C(=O)OCC)s3)nc21` (stereo unspecified): the Potency entry was “inactive”. With `CC(C)NC(=O)Nc1ccc2c(c1)C(=O)N([C@H](C)CO)C[C@H](C)[C@@H](CN(C)Cc1ccc(C(F)(F)F)cc1)OCCCC[C@@H](C)O2`, the Potency result was “inactive”. For the compound `O=C(COC(=O)c1cncc(Br)c1)Nc1ccc(S(=O)(=O)N2CCOCC2)cc1`, the Potency entry was “inactive”. Turning to `CCOC(=O)c1cc(-c2sc(NC(=O)c3ccccc3)nc2C)n(CCO)n1`, the Potency entry was “inactive”. On to `COc1cccc2c1OCC(CN1CCN(C3CCCCC3)C(CCO)C1)=C2` (stereo unspecified), for which the Potency was 7.94 µM (active). `CCc1ccccc1OCC(=O)Nc1nnc(C2CC2)s1`: the Potency result is “inactive”. `Cc1ccc(C(=O)OCC(=O)NC2CCCCCCC2)cc1C`: the Potency entry was “inactive”. Turning to `O=C1CCC(C(=O)OCC(=O)Nc2ccc(OC(F)F)cc2)=NN1`, the Potency result was “inactive”. Regarding `COc1ccc(CN2C(=O)C(CC(=O)NCCCCc3ccccc3)CC(C(=O)N3CCOCC3)=C2C)cc1` (stereo unspecified), the Potency result was “inactive”. As to `CCOc1cc(/C=N/NC(=O)c2ccncc2)cc(Br)c1O`, the Potency entry was “inactive”.

As for `O=C1C(=O)N(CCCN2CCOCC2)C(c2ccc([N+](=O)[O-])cc2)/C1=C(\O)c1ccc2c(c1)OCCO2` (stereo unspecified), the Potency entry was “inactive”.

Consider `COc1ccc(-c2ccc(CN3C(C(C)C)C(=O)N(Cc4cn(CC5CCCCC5)nn4)CCS3(=O)=O)cc2)cn1` (stereo unspecified), for which the Potency entry was “inactive”. Same read-out and setting: the value for `Cc1ccc(C(=O)N2CCCc3ccccc32)c(Cl)c1` was “inactive”. The same measure, in the same setting: the result for `CCOC(=O)C1CCN(C(=O)c2ccc3c(=O)n4nc(Nc5ccccc5CC)sc4nc3c2)CC1` reads “inactive”; that for `COc1cc2nnn(-c3ccncc3)c2cc1OC`, “inactive”; that for `Cc1cccc(C(=O)NC2CCN(CC(=O)Nc3cccc(Cl)c3)CC2)c1`, “inactive”. For the compound `O[C@H]1C[C@H](c2ccc(Cl)cc2)N(Cc2cccs2)C[C@@H]1n1cc(C2CC2)nn1`, the Potency entry was “inactive”. `CC1C(=O)N(Cc2cn(CC3CCCCC3)nn2)CCS(=O)(=O)N1Cc1ccc(-c2cccc(N(C)C)c2)cc1` (stereo unspecified): the Potency result is “inactive”. As to `O=C(NCCN1CCOCC1)c1ccc2c(c1)N(Cc1cccc(Cl)c1)C(=O)c1ccccc1S2(=O)=O`, the Potency entry was “inactive”. With `COc1ccc(CN2C(=O)C(CC(=O)NCCN3CCOCC3)CC(C(=O)N(C(C)C)C(C)C)=C2C)cc1` (stereo unspecified), the Potency entry is “inactive”.

For `O=NN(CCCl)C(=O)NCCc1cccc[n+]1[O-]`, the Potency result is “inactive”. For the compound `C[C@H]1CN([C@@H](C)CO)C(=O)c2cc(-c3ccccc3F)cnc2O[C@H]1CN(C)C(=O)C1CCOCC1`, the Potency result was “inactive”.

Turning to `Cc1ccc(S(=O)(=O)/N=C2\C=C(NS(=O)(=O)c3ccc(C)cc3)C(=O)c3ccccc32)cc1`, the Potency result is “inactive”.

As to `COc1ccc(OC)c(C(=O)NC2CCCc3c2cnn3-c2cc(C)cc(C)c2)c1` (stereo unspecified), the Potency result was “inactive”. Regarding `NC(=S)NN=Cc1ccc(OC(=O)COc2cc(Cl)c(Cl)cc2Cl)cn1`, the Potency entry is “inactive”.

With `COc1ccc([C@H]2N[C@]3(CCCN(CC4CCCCC4)C3=O)[C@H]3C(=O)N(C)C(=O)[C@@H]23)cc1`, the Potency entry was “inactive”. For `CC1=C(C(=O)N2CCOCC2)CC(CC(=O)NCCN2CCOCC2)C(=O)N1CCC1=CCCCC1` (stereo unspecified), the Potency entry is “inactive”. `CCN(CC)C(=O)C1=C(C)N(Cc2ccc(OC)cc2)C(=O)C(CC(=O)NCc2ccco2)C1` (stereo unspecified): the Potency entry is “inactive”.

Consider `CCN1CCN(CCNC(=O)c2ccc3c(c2)NC(=O)/C(=C\c2cccc(Cl)c2)S3)CC1`, for which the Potency result is “inactive”. Consider `O=C(COC(=O)/C=C/c1ccc(Cl)cc1)NC1CCS(=O)(=O)C1` (stereo unspecified), for which the Potency result is “inactive”. `CCc1ccc(S(=O)(=O)N/N=C\c2ccc([N+](=O)[O-])o2)cc1`: the Potency result was “inactive”. Consider `COc1cccc(N2C(=O)CN(Cc3ccccc3)C2=S)c1`, for which the Potency entry is “inactive”.

For the compound `CCOc1ccc(-c2nnc3ccc(SC)nn23)cc1`, the Potency result was “inactive”.

`Cc1cc(Cl)ccc1C(=O)C1CCCN(C(=O)c2ccc3c(c2)OCO3)C1` (stereo unspecified): the Potency result was “inactive”. For `Cc1cnc(NC(=O)Cn2cnc3c2c(=O)n(C)c(=O)n3C)s1`, the activation (cAMP increase) was 0.329% [at 15.4 µM] (inactive).

On to `CC1(C)NC(=O)N(CC(=O)Nc2ccc(-c3ccccc3)cc2)C1=O`, for which the Potency result was “inactive”.

In the case of `O=C(O)Cc1sc(-c2ccccc2)nc1-c1cccs1`, the Potency was 12.6 µM (active). On to `Cc1ccc(NC(=O)Cn2sc3ccccc3c2=O)cc1`, for which the Potency entry was “inactive”. Consider `CCN(CC)C(=O)C(C)N1c2cccc3cccc(c23)S1(=O)=O` (stereo unspecified), for which the Potency result is “inactive”. `c1ccc2c(c1)nnn2-c1ccncc1`: the Potency entry is “inactive”. Still for that read-out and setting: the value for `COc1ccccc1C(=O)NC(=S)Nc1ccc(N2CCOCC2)cc1` was “inactive”.

As for `Cc1ccc2cccc([N+](=O)[O-])c2n1`, the Potency result was “inactive”. Regarding `CC(C)c1cc(C(=O)NC2CCCCCC2)c2ccccc2n1`, the Potency entry was “inactive”. For the compound `Cc1ccc(C=O)c([B-](F)(F)F)c1`, the Potency entry was “inactive”. Consider `O=C(CCc1ccc(O)cc1)NN=Cc1cc(Br)ccc1O`, for which the Potency result was “inactive”. As for `CCOc1cc(/C=N/NC(=O)c2c(C)nc3ccc(Cl)cn23)ccc1O`, the Potency entry was “inactive”.

On to `O=C(O)c1ccccc1NC(=O)c1ccccc1-c1ccccc1C(=O)O`, for which the Potency entry is “inactive”. Take `O=C(COC(=O)Cc1ccc(Cl)cc1Cl)NCc1ccco1`: the Potency result was “inactive”.

For `CC(Sc1ccccc1F)C(=O)Nc1cccc(S(=O)(=O)N2CCOCC2)c1` (stereo unspecified), the Potency result is “inactive”.
